This passage reports sensor-assay potency score (higher = more potent) results from the OligoGym collection.
Further: reference of the scale not given here.

One assay has as its target TNPO2. The assay is described as follows: pooled miR-30 sensor sort-seq; sequence = guide strand. The conditions noted are these: shRNA.
Consider TTGTTCTTGAGGATGAGGCCAC, for which the sensor-assay potency score (higher = more potent) is -0.289.
Still for that read-out and setting: the value for TGAGTCTTTGAGCAGCTGCAGG was -1.5; that for TTGACACCGATCATCATGCAGA was -0.349; that for TTTGAGCAGCTGCAGGACCTGC was -1.11.
Same read-out and setting: the figure for TTGTCTTCGTCCTTGAGCTCAT is 0.165; for TTGAAGAACTGCAGGAACTTGG it is -0.371; for TTTGAGTTTATCCTGCACGATG it is -1.1.
Same read-out and setting: the figure for AATCTTATAAAACATGTCCCGA is -0.983.
Regarding TTCTCTAGAATTGCTGACCCAG, the sensor-assay potency score (higher = more potent) was -0.678.
The same measure, in the same setting: the figure for AATGTTGTTGAGACACTCCTGT is 0.856.

The next assay has as its target TOMM40L. The assay is described as above. As to conditions: shRNA.
Regarding TATACCATAGAACACATCCACC, the sensor-assay potency score (higher = more potent) is -1.17.
On the same count and under the same terms, the value for TTTGGAACCTCTGATAGTCTGT was 0.397; that for TCTGATAGTCTGTCATACCAGA was -0.753.
In the case of TAGTCTGTCATACCAGAGCATG, the sensor-assay potency score (higher = more potent) was -1.7.
Same read-out and setting: the figure for TTATACCATAGAACACATCCAC is -0.126; for TACCAAATCCAGCACATCCAGG it is -1.16; for TAAGAGGTAAAGAAGCTCCTTC it is 0.51.
On the same count and under the same terms, the value for TAGACGGTGCAGCTCATCGAAG was -1.14.
TGTGGTAGTAACTTGCATGGGC displayed a sensor-assay potency score (higher = more potent) of 1.17.
Regarding TTTCTCTAATGTTCAGACCTGG, the sensor-assay potency score (higher = more potent) was -0.359.
Same read-out and setting: the value for TTACTATCCACCAAGCCTCTAA was -0.326.
The same measure, in the same setting: the figure for TACATCTTTGCATAGACGGTGC is 0.000587.

A further assay addresses TOP1MT. The description is as above. As to conditions: shRNA.
Take TTGTAGGTCCGGAACACCTTGG: the sensor-assay potency score (higher = more potent) is -0.571.
Take TGTAGGATAAGATCTTAGCTGC: the sensor-assay potency score (higher = more potent) was 0.167.
The same measure, in the same setting: the value for TTTTTCTTGGTGACCATCTAAA was -1.15.
TATTCATGATCTAACATCCTCC yielded a sensor-assay potency score (higher = more potent) of 0.13.
On the same count and under the same terms, the value for TTCTTCTCCAGGACACTCCTGG was 0.134; that for TTTGCCTGGATCTTCGTCTGGA was 0.141; that for TTGTTGTGTATTCATGATCTAA was -0.885.
Still for that read-out and setting: the value for TTTTGCTGTAGATCTTCTCCAC was 0.12.
On the same count and under the same terms, the figure for TTCTGAACGCTCTCGGTCCAAG is -1.34; for TTGTCCACAAAGTATCTGTGGA it is 0.0397.
Turning to TCATTGAAGAAGTTCTTCCGGA, the sensor-assay potency score (higher = more potent) was found to be 0.332.
The same measure, in the same setting: the figure for TTGTTCTCCTCCTTGTCCGTGG is -0.327.

Another assay deals with TP53I13. The description is as above. The conditions noted are these: shRNA.
Regarding TCGTGTGTAGGTCACTCTTGGT, the sensor-assay potency score (higher = more potent) was -1.06.
In the case of TAGAGGAAGGTGACATCCTCAG, the sensor-assay potency score (higher = more potent) was -0.655.
Still for that read-out and setting: the value for TCGGAAGTTTCTGTGCAGCCGT was -0.684.
On the same count and under the same terms, the figure for TCACTCTTGGTGACACCTGCGG is -0.664; for TGAGCCTCTGTCCTGGAGCTGG it is -1.27.
